Consider 39 compounds from PubChem BioAssay (NCATS).

Records with an inconclusive call do not appear. Values without a mark were called inactive. Activity calls are given as the source filed them. The call rests on the fitted dose curve; in most records, active means well fitted inhibition curve with a large enough effect; inconclusive means small, poorly fitted or top-dose-only effect; inactive means flat fitted curve, though single readings scatter.
On the % scale 0 is the no-effect control and ±100 the full control effect.

Calcium and integrin-binding protein 1 (Homo sapiens), sequence (Q99828 whole entry, looked up): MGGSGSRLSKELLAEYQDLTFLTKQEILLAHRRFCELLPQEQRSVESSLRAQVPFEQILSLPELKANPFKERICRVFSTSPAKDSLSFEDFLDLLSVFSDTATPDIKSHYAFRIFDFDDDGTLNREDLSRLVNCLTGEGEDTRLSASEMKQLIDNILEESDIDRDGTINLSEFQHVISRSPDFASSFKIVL

This assay concerns the target Calcium and integrin-binding protein 1 (Homo sapiens) (UniProt Q99828). Put plainly: Primary qHTS for Identification of Calcium Integrin Binding Protein 1 (CIB1) Competitor (AID 1508620).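 Further: GST tagged CIB1 binding a fluorescein labelled alphaIIb integrin peptide tracer; top concentration of the series differs between compounds.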 As to conditions: CIB1-GST / FITC-alphaIIb peptide fluorescence polarization; series mostly up to 114 µM; activity change, negative = inhibition: at the top concentration. Put shortly: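 CIB1-GST (1 uM final) and compound incubated 15 min at room temperature before adding FITC-alphaIIb peptide tracer (100 nM final). Competition for binding read by fluorescence polarization (ex 480, em 540) after another 15 min at room temperature.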
(In general: In qHTS, concentration-response curves come from the screen itself.)
`CC(C)c1ccccc1-c1nc(NCc2ccc(-c3cccnc3)cc2)c2ccccc2n1`: the “activity change, negative = inhibition” value is 6.26%. For the compound `COc1cc(O)c([C@H](CC(=O)N2CC(C)CC(C)C2)c2ccc3c(c2)OCO3)c(OC)c1` (some centres undefined), the “activity change, negative = inhibition” value was 0.106% [at 228 µM]. Turning to `Cc1cccc(-n2cnc3cc(C(=O)NC(C)(C)C)ccc32)c1`, the “activity change, negative = inhibition” value was 4.18%. Still for that read-out and setting: the result for `COc1cc(O)c(C(CC(=O)N2CCC[C@H](C)C2)c2ccc3c(c2)OCO3)c(OC)c1` (some centres undefined) reads -5.13% [at 228 µM]; that for `Cc1ccc(C)n1-c1cccc(-c2nn[nH]n2)c1`, 29.6%; that for `Cn1c2cc(B(O)O)sc2c2cnn(Cc3c(F)cccc3Cl)c(=O)c21`, 3.07%.

In the case of `Cc1cc2c(s1)c1cnn(Cc3ccc(Cl)c(Cl)c3)c(=O)c1n2C`, the “activity change, negative = inhibition” value is 5.6%. In the case of `O=C(O)c1ccc(CSc2nnc(-c3cccc(S(=O)(=O)NC4CCCC4)c3)n2-c2ccc(F)cc2)cc1`, the “activity change, negative = inhibition” value is 1.49%. Still for that read-out and setting: the figure for `COc1ccccc1N1C(=O)c2ccccc2C1=O` is 0.214%; for `COc1cc(-c2nc(Nc3ccc(F)c(F)c3)c3ccccc3n2)cc(OC)n1` it is 3.21%; for `Cc1cccc(-n2cnc3cc(C(=O)N4CCCC(c5ccccc5)C4)ccc32)c1` (centres undefined) it is 3.59%. For the compound `Cc1ccc(NS(=O)(=O)c2ccc(F)cc2)cc1C`, the “activity change, negative = inhibition” value was 1.76%. Same read-out and setting: the result for `CCn1c2cc(C)sc2c2cnn(Cc3ccccc3F)c(=O)c21` reads -2.69%; that for `FC(F)(F)c1ccccc1-c1nc(NCC23CC4CC(CC(C4)C2)C3)c2ccccc2n1`, -0.432%; that for `NC(=O)C1CCN(c2nc(-c3cccc(Br)c3)cs2)CC1`, 2.65%.

With `CONC(=O)C[C@@H](C#N)NC(=O)[C@@H]1CCCN1C(=O)[C@@H](NC(=O)c1ccc(N)c(Cl)c1)C(C)(C)C`, the “activity change, negative = inhibition” value was 4.8%. Same read-out and setting: the figure for `COc1ccccc1-c1nnc2n1N=C(c1ccc(OC(F)F)c(OCC3CC3)c1)CS2` is 1.36%. On the same count and under the same terms, the result for `Fc1cccc(CSc2nc3ncc(Br)cc3[nH]2)c1` reads 1.75%; that for `CN(C)c1cccc(-c2ncc(F)c(N3CCC(C(N)=O)CC3)n2)c1`, 3.13%. Same read-out and setting: the result for `Cc1ccc(NS(=O)(=O)c2cc3c(cc2C)OCC(=O)N3)cc1C` reads 3.46%; that for `Cc1cc(N[S+](=O)([O-])c2ccc(NC(=O)Cc3nc4ccc(Cl)cc4[nH]3)cc2)no1`, -19.8%.

For `O=C(c1ccccc1O)N(Cc1ccco1)Cc1cccs1`, the “activity change, negative = inhibition” value was -14.7%. As to `CN(Cc1cccs1)c1ncnc2ccc(-c3ccc4cnn(C)c4c3)cc12`, the “activity change, negative = inhibition” value is 4.68%. As for `O=S1(=O)N=C(Sc2cccc3cccnc23)c2ccccc21`, the “activity change, negative = inhibition” value was -17%.

Take `CC(C)(C)OC(=O)N1CCN(c2ccc(NCc3ccc(-c4ccc(C#N)cc4)s3)cc2)CC1`: the “activity change, negative = inhibition” value was -4.58%. On the same count and under the same terms, the figure for `CC(=O)Nc1sc2c(c1-c1ccco1)CCNC2` is -14.5%; for `O=C1CCCC2=C1C(c1cccnc1)N=C(Nc1nc3ccccc3o1)N2` (centres undefined) it is -14.6%. Still for that read-out and setting: the figure for `COc1ccc(CN(Cc2ccccc2)C(=O)c2ccccc2)cc1COc1ccc(NC(C)=O)cc1` is 0.803%; for `CSc1ccccc1-c1ncc(C)c(NCc2ccc(-c3cccnc3)cc2)n1` it is -0.187%. Turning to `COc1ccnc(NC(=S)N2CCN(c3cccc(C(F)(F)F)n3)CC2)c1`, the “activity change, negative = inhibition” value is 4.68%.

Take `COc1ccc(S(=O)(=O)N2CCN(S(=O)(=O)c3ccc(OC)cc3)CC2)cc1`: the “activity change, negative = inhibition” value was -0.0373%. Same read-out and setting: the figure for `O=C(CCC#CCSc1nnc(-c2cccc3ccccc23)o1)c1ccccc1` is 3.05%; for `COc1cc(NC(=O)C(OC(=O)CNC(=O)c2ccccc2)c2ccccc2)cc(OC)c1` (centres undefined) it is 1.37%. As for `NC(=O)C1CCN(c2nc(-c3cccc4sc5ccccc5c34)cs2)CC1`, the “activity change, negative = inhibition” value was -3.42%. `O=C(Cc1nnc(-c2cc3ccccc3[nH]2)s1)Nc1cc(C(F)(F)F)ccc1Cl`: the Potency result is “inactive”. With `C[C@@H]1CN(S(=O)(=O)c2c(F)cccc2F)CCN1S(=O)(=O)c1ccc2c(c1)OCCO2`, the “activity change, negative = inhibition” value is 1.5%. As for `Cc1cc(-c2nnc3n2CCCCC3)c(C)n1-c1ccccn1`, the “activity change, negative = inhibition” value is -4.95%. Take `Cc1ccc(N2CCC(CNc3nc(-c4ccccc4C(C)C)ncc3F)CC2)cn1`: the “activity change, negative = inhibition” value was 3.46%. Same read-out and setting: the figure for `Cc1cc2c(s1)c1cnn(Cc3ccccc3C)c(=O)c1n2C` is 8.01%.
